Source: PubChem BioAssay AID430 (Sanford-Burnham Center for Chemical Genomics, 2006)
The campaign covered roughly 63,000 compounds. About 1,100 (1.7%) were called active. The sample as a whole holds a higher share of actives than the screen did. Entries with a potency or affinity are not part of this list. Unmarked numbers belong to inactive results. Cut-off read from the data, not from the text of the source: active = cytotoxicity above about 50%; inactive = the rest.

Assay: cytotoxicity in HPDE-C7 cells, cell-based, fluorescence, HTS (AID 430);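 note: cells exposed to compound for 48 hours before viability readout; 0% = vehicle and 100% = reference cytotoxic drug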
Conditions: HPDE-C7 pancreatic duct cells viability, at 10 µM, stronger effect = higher value

Compound | cytotoxicity
Cc1ccc(/C(O)=C2\C(=O)C(=O)N(c3cc(C)on3)C2c2cccc(Br)c2)cc1 (stereo not given) | 49.9%
CCSc1nnc(NC(=O)c2cc3c(s2)CCCC3)s1 | 7.4%
CC(=O)C1=C(C)NC(SCC(=O)c2cc(Cl)ccc2Cl)=C(C#N)C1c1ccco1 (stereo not given) | 53% (active)
CCc1c(O)nc(SCC(=O)Nc2ccccc2)n(-c2ccccc2)c1=O | 23%
N=c1n(CCOc2ccccc2)c2ccccc2n1CCN1CCOCC1 | -22.8%
Cc1ccccc1S(=O)(=O)Cc1ccc(C(=O)N2CCN(c3cccc(C)c3C)CC2)o1 | 87.9% (active)
COc1ccccc1N1CCN(C(=O)c2ccc3nc(-c4ccco4)c(-c4ccco4)nc3c2)CC1 | 8.9%
N#Cc1cc2sc3nnc(-c4ccncc4)n3c2cc1C#N | -14.9%
Cc1c(C(=O)O)sc2ncnc(N3CCCCC3C)c12 (stereo not given) | 9.8%
O=C(NCc1ccc2c(c1)OCO2)c1nnc(Cc2ccc(Cl)cc2)o1 | -0.3%
O=C(Nc1cc(C(F)(F)F)ccc1Cl)C1CCN(c2nnc(-n3cccc3)s2)CC1 | -14.7%
Cc1c(NC(=O)c2ccc(Br)o2)c(=O)n(-c2ccccc2)n1C | -3.4%
COc1ccc(N2CC(O)=C(c3nc4ccccc4s3)C2=N)c(OC)c1 | 20.6%
CCC(c1nnnn1Cc1ccccc1)N(Cc1ccco1)Cc1cc2cc(OC)ccc2[nH]c1=O (stereo not given) | 18%
CCCS(=O)(=O)N1CCC(C(=O)NCc2ccccc2Cl)CC1 | -9.6%
COc1ccccc1Nc1nc2ccccc2n1C | -9%
c1ccc(-c2nc(NC3CC3)nc(-n3ccnc3)n2)cc1 | 9.6%
CCc1nnc(NC(=O)CSc2nnc(-c3ccccc3OC)n2-c2ccccc2)s1 | -8.7%
CCN(CC)CCNc1nc(-c2ccco2)c2c(c1C#N)CC(C)(C)OC2 | -14.1%
COc1ccc(S(=O)(=O)Cc2ccc(C(=O)N3CCN(c4ccccc4F)CC3)o2)cc1 | -21.7%
CCCC(=O)NC(c1ccco1)c1cc(Cl)c2cccnc2c1O (stereo not given) | 59.7% (active)
O=C(O)CSc1nnc(-c2ccccc2)o1 | 0.1%
O=C(Nc1ccc(N2CCOCC2)c(Cl)c1)c1ccco1 | -5.7%
COC(=O)c1sc(N)c(C(=O)OC)c1COC(=O)c1c(C)noc1C | 64.9% (active)
O=C(c1cccc(COc2ccc(Cl)cc2Cl)c1)N1CCN(c2ccccn2)CC1 | 77.5% (active)
